For some of these results: Results with a measured potency or affinity are listed apart.

This note sets out measurements from ChEMBL document CHEMBL3988442, “University of Dundee, Small-Polar-MMV Screening Library” (2021).

What all share (parameters): scale not given: direction of the effect not stated beside the values
For test [1], the target named is Protein translocase subunit SecA (Escherichia coli (strain K12)) (UniProt P10408). In words: Assay to Identify E. coli SecA ATPase Inhibitors. To be noted: 30 µM. The class given is functional.
Chain of Protein translocase subunit SecA (Escherichia coli (strain K12)) (P10408 whole entry): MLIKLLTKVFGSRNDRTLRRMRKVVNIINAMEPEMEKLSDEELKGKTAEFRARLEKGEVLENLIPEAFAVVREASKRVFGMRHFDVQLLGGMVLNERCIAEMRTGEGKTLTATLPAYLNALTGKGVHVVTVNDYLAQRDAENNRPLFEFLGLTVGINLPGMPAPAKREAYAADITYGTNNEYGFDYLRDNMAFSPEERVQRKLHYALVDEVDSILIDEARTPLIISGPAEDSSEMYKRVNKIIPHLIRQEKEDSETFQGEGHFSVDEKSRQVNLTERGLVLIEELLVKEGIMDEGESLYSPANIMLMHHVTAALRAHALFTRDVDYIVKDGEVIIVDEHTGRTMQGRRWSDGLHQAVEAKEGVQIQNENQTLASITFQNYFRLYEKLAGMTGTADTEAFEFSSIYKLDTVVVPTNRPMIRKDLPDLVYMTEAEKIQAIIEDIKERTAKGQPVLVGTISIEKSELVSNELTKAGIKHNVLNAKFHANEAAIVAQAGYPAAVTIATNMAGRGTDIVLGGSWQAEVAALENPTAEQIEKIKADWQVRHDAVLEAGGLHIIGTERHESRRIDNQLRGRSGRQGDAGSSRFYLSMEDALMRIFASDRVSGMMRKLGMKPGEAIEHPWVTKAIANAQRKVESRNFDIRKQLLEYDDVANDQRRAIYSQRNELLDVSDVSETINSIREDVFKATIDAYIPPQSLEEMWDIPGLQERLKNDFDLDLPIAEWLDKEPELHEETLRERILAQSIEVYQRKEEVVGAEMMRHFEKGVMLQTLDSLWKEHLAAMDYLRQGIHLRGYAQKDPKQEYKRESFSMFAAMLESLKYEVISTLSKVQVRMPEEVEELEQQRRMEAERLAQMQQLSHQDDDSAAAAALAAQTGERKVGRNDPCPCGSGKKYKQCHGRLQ
Test [2] deals with T1, Ubiquitin-activating enzyme e1, putative (Leishmania donovani (strain BPK282A1)) (UniProt E9BSI1).
T1 sequence (whole entry): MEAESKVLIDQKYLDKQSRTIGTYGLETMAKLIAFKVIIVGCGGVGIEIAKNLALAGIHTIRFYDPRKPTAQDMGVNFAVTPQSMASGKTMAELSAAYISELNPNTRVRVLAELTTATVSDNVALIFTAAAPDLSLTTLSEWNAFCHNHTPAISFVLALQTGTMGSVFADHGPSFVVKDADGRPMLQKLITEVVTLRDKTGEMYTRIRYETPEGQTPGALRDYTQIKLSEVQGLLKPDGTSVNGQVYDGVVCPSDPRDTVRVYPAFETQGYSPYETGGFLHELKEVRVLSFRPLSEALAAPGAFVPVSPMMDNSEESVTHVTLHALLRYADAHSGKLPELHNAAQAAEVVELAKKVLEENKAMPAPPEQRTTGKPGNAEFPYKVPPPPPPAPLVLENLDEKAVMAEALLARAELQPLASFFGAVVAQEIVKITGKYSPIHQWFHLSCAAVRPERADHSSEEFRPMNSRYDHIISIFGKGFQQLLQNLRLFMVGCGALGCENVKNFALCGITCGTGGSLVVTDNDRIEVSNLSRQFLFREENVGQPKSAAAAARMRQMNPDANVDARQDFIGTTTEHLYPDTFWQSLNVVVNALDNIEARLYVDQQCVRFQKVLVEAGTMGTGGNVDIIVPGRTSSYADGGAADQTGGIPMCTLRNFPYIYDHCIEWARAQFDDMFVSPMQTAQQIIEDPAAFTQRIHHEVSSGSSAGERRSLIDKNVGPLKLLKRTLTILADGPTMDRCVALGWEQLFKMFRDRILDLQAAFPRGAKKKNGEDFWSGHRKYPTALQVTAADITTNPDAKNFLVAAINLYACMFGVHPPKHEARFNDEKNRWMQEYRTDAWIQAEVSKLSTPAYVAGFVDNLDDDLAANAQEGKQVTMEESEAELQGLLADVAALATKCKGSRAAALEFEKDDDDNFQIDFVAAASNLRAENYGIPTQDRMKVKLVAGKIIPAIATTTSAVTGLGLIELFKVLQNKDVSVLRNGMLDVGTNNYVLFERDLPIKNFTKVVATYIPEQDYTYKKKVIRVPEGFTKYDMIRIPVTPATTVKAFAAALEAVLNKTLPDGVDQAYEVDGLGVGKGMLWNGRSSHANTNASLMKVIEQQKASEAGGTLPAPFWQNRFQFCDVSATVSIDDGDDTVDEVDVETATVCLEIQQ
In words: Leishmania donovani Ubiquitin Activating Enzyme (LdE1). The class given is functional. To be noted: 30 µM.

The target of test [3] is AMP-activated protein kinase, AMPK (Homo sapiens) (UniProt P54646+O43741+P54619+Q9UGJ0+Q9Y478+Q13131+Q9UGI9). As to the kind of experiment: AMP-dependent Kinase enzyme assay. An in vitro enzyme assay that detects ADP turnover that is directly proportional to AMPK activity. This uses naive AMPK that is activated during the assay with MK-8722. The note with it: 30 µM. The test is classed as functional.

Test [4] concerns the target Sialic acid-binding Ig-like lectin 9 (Homo sapiens) (UniProt Q9Y336). As to the kind of experiment: Hs-Siglec9 ALPHAscreen SOP 20170721. To be noted: 10 µM. A general note: Alpha assays give light when donor and acceptor beads are brought close together.
Another test concerns Trypanosoma cruzi. As to the kind of experiment: Trypanosoma cruzi phosphomannomutase and mannose-1-phosphate guanylyltransferase assay. The class given is functional. To be noted: 10 µM.
For test [5], the target named is T2, Arginase-2, mitochondrial (Homo sapiens) (UniProt P78540).
T2 sequence (whole entry): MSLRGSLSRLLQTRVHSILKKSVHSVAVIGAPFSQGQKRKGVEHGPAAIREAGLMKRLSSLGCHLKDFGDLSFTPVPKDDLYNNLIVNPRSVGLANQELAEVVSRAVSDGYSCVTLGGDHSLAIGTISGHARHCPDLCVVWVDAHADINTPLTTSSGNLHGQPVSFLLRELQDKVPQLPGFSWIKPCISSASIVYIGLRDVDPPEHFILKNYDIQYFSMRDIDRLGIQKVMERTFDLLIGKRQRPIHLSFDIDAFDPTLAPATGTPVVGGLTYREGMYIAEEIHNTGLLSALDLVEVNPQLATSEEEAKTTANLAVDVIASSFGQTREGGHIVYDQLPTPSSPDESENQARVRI
In words: in vitro enzyme assay to detect the production of urea directly proportional to the activity of Arginase II. Note: in the data most compounds retested in dose-response had high values. The test is classed as functional. To be noted: 33.3 µM.

Test [6] deals with T3, Proteasome subunit beta (Trypanosoma cruzi) (UniProt O96673).
T3 sequence (whole entry): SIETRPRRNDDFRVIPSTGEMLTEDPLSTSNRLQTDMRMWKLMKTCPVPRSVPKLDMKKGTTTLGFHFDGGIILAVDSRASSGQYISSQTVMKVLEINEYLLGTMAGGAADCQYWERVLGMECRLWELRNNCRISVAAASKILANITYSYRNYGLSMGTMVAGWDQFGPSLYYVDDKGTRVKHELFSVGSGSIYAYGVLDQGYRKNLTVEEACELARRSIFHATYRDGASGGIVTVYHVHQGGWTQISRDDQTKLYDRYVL
In words: Trypanosoma cruzi proteasome chymotrypsin-like activity (TcProtChymo) assay. Note: in the data most compounds retested in dose-response had high values. The test is classed as functional. The note with it: 9.37 µM.

The species entered for the next test is Homo sapiens. As to the kind of experiment: To identify inhibition of the IFN signalling (Jak-Stat) pathway via expression of an eGFP reporter gene under the control of an IFN-stimulated response element (ISRE) containing MxA promoter. The class given is functional. To be noted: 30 µM.
Test [7] addresses T4, Tyrosyl-tRNA synthetase, putative (Trypanosoma cruzi (strain CL Brener)) (UniProt Q4DSP6).
T4 sequence (whole entry): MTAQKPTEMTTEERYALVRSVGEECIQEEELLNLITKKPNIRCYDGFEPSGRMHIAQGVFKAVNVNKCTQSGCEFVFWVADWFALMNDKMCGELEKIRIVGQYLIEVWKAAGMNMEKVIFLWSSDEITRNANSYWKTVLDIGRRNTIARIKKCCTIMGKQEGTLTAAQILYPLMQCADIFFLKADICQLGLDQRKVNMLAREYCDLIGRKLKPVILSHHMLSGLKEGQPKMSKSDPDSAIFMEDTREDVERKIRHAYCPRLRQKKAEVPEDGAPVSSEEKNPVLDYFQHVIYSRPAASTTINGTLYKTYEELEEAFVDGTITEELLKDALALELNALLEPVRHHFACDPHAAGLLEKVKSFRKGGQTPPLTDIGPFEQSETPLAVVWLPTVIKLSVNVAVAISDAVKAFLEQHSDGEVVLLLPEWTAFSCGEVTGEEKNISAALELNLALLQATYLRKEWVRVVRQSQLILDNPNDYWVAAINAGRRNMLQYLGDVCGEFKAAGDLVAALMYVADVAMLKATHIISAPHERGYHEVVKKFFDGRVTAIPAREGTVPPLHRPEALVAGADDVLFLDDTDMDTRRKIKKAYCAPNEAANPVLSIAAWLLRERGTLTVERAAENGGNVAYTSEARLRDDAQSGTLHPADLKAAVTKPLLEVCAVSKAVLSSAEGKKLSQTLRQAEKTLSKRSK
In words: Trypanosoma cruzi tyrosyl tRNA synthetase (TcYRS) _High Tyrosine SOP. Note: in the data most compounds retested in dose-response had high values. The note with it: 30 µM. The test is classed as functional.

Test [8] deals with T4, Tyrosyl-tRNA synthetase, putative (Trypanosoma cruzi (strain CL Brener)). As to the kind of experiment: Trypanosoma cruzi tyrosyl tRNA synthetase (TcYRS) SOP. The class given is functional. The note with it: 30 µM.
In test [9] the target is Chromo domain-containing protein 1 (Saccharomyces cerevisiae (strain ATCC 204508 / S288c) (Baker's yeast)) (UniProt P32657). As to the kind of experiment: ScCHD-1 Enzyme Inhibition Assay. Note: in the data most compounds retested in dose-response had high values. To be noted: 30 µM. The test is classed as functional.
Chain of Chromo domain-containing protein 1 (Saccharomyces cerevisiae (strain ATCC 204508 / S288c) (Baker's yeast)) (P32657 whole entry, the tested form may be a part): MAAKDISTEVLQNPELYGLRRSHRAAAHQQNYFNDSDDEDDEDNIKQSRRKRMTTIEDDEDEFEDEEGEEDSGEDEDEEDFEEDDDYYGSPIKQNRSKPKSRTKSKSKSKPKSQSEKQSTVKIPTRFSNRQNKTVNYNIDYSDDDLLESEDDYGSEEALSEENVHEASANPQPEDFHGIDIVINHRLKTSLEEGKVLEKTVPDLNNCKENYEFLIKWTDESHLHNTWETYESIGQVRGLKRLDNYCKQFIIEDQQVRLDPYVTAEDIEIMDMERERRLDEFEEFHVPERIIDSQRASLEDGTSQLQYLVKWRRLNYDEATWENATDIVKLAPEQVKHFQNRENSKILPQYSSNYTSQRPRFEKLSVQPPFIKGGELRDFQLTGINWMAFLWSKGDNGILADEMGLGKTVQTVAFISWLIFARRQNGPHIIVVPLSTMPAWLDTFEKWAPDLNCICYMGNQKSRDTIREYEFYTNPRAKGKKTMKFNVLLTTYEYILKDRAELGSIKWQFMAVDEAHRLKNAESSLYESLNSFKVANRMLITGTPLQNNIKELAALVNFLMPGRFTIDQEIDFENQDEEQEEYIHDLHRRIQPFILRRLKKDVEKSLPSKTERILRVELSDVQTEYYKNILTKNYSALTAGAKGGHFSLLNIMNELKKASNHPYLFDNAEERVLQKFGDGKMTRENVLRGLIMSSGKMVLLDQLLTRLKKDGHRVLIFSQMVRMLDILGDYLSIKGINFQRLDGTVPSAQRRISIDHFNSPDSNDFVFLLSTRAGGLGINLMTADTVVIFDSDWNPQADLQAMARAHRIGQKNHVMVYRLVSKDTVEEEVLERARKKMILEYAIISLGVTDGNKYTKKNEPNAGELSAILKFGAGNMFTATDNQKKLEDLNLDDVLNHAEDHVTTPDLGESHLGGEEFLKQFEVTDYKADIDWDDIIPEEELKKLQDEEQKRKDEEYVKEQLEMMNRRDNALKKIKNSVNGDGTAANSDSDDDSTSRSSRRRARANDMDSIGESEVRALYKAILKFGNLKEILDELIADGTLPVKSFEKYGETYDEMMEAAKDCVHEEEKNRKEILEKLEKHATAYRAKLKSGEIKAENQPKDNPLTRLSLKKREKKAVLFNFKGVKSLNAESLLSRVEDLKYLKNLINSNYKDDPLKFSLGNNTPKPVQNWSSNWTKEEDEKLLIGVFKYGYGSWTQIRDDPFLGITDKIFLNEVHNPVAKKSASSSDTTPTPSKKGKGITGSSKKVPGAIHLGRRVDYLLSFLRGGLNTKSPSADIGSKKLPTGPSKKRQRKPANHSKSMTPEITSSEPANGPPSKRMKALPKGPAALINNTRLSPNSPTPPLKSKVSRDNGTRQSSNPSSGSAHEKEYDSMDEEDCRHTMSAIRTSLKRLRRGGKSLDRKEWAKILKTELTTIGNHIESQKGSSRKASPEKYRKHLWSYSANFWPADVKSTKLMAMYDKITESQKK

Chain of Sialic acid-binding Ig-like lectin 9 (Homo sapiens) (Q9Y336 whole entry): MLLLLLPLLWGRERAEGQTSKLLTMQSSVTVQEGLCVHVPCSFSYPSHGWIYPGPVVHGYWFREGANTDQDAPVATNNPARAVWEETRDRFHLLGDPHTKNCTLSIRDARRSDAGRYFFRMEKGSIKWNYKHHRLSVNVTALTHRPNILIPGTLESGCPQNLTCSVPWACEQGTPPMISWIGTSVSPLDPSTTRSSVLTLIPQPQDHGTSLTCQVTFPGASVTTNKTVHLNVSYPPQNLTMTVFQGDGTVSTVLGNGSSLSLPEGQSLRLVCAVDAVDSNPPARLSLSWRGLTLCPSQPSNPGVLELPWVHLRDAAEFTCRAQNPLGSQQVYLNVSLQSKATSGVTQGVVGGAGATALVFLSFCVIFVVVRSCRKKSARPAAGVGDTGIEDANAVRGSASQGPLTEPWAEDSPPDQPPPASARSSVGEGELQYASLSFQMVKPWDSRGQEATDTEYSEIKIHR

As to `CC(=O)N1CC(Cc2nccc3ccn(C)c23)C1`, the Percent Effect in [1] is -2.79%; in [2] it was 24%; in [3] it was 0.304%; in [4], -7.93%; in the test with Trypanosoma cruzi it was 1.18%; in [5] it was 3.96%. In addition, the Percent Effect in test [6] is 22.6%; in the test listed under Homo sapiens it was 1.82%; in test [7], 1.06%; in [8], 16.7%; in test [9], -6.59%.
With `NC(=O)c1cc(C2CCCN(C(=O)CCc3ccsc3)C2)n[nH]1` (stereo unspecified), the Percent Effect is -9.05% in [1]; 5.2% in test [2]; 5.08% in test [3]; -5.24% in test [4]; -5.43% in the test with Trypanosoma cruzi; -1.78% in [5]. For the same compound, the Percent Effect in test [6] is -5.57%; in the test listed under Homo sapiens, 30.9%; in test [7], 3.88%; in [8], 7.32%; in [9] it was -4.93%.
For `Cc1cc(CN(C)C(=O)NC(C)c2nncn2C)no1` (stereo unspecified), the Percent Effect was -1.93% in test [1]; 15.3% in test [2]; -8.88% in test [3]; 15.4% in [4]; 2.43% in the test on Trypanosoma cruzi; 35.8% in test [5]. In addition, the Percent Effect in test [6] is 22.6%; in the test listed under Homo sapiens, -0.22%; in test [7], 3.16%; in [8] it was 10.3%; in [9], 72%.
Regarding `COC(=O)CS(=O)(=O)CCC(=O)N1CCCC1c1ccsc1` (stereo unspecified), the Percent Effect in test [1] is -3.22%; in test [2] it was 6.94%; in [3], -5.88%; in test [4], 21.4%; in the test on Trypanosoma cruzi, 2.82%; in test [5], -2.21%. The Percent Effect was 5.44% in test [6]; -6.88% in the test filed under Homo sapiens; 5.26% in test [7]; 7.69% in [8]; -2.96% in [9].
On to `CNC(=O)[C@H]1C[C@H]2OCC[C@H]2N(Cc2cccc3ccccc23)C1`, for which the Percent Effect was -2.27% in test [1]; 10.4% in test [2]; 2.57% in test [3]; 2.56% in test [4]; -0.296% in the test with Trypanosoma cruzi; -3.23% in [5]. The Percent Effect in test [6] was 8.01%; in the test filed under Homo sapiens it was -0.999%; in [7] it was 3.17%; in test [8] it was 8.97%; in test [9], -9.11%.
As for `CCCN1CCN(C(=O)C(C)n2cc(Br)cn2)CC1` (stereo unspecified), the Percent Effect in test [1] is -1.59%; in test [2] it was 15.6%; in test [3] it was 5.22%; in test [4] it was 7.33%; in the test on Trypanosoma cruzi, 3.05%; in [5], -137%. In addition, the Percent Effect in test [6] is 10.3%; in the test listed under Homo sapiens, -2.4%; in test [7] it was 7.53%; in test [8], 21%; in test [9], -7.35%.
Consider `Cc1cccnc1NC(=O)CC1(Cn2cnnn2)CCCCC1`, for which the Percent Effect is -5.51% in test [1]; 21.1% in test [2]; -0.535% in test [3]; 3.53% in [4]; 1.66% in the test with Trypanosoma cruzi; 1.18% in test [5]. The Percent Effect in [6] is 9.11%; in the test listed under Homo sapiens it was -4.12%; in test [7] it was 3.19%; in test [8] it was 13%; in test [9], -13.8%.
As to `COc1cc(NC(=O)c2cc(C)sc2C)c(C(=O)N(C)C)cc1OC`, the Percent Effect is 0.25% in test [1]; 7.79% in test [2]; -2.17% in test [3]; 6.61% in test [4]; 4.42% with Trypanosoma cruzi; -37.2% in test [5]. Moreover, the Percent Effect was 19.1% in test [6]; -8.35% in the test filed under Homo sapiens; 4.3% in test [7]; 13.6% in [8]; -1.78% in test [9].
As to `O=S1(=O)C[C@@H]2[C@H](C1)N(Cc1ncc[nH]1)CCN2CC1CC1`, the Percent Effect in test [1] is -2.38%; in test [2], 0%; in [3] it was -1.5%; in [4], -1.31%; with Trypanosoma cruzi, -3.28%; in [5], 1.43%. Further, the Percent Effect in test [6] is 3.45%; in the test filed under Homo sapiens, 1.15%; in [7] it was 5.82%; in test [8], 14.6%; in test [9], -2.92%.
Regarding `Cc1cccc(OCCC(=O)N2CCN(S(=O)(=O)N(C)C)CC2)c1C`, the Percent Effect in test [1] is 1.47%; in test [2], 22.8%; in test [3], -5.81%; in test [4], -9.44%; in the test with Trypanosoma cruzi it was 0.661%; in test [5] it was -3.42%. The Percent Effect in test [6] is 8.93%; in the test listed under Homo sapiens, 39.5%; in test [7], 4.43%; in test [8], 16.5%; in test [9], -13.5%.
With `O=C(CSc1nncs1)N1CCN(Cc2ccc(Cl)s2)CC1`, the Percent Effect in test [1] is -2.74%; in [2], 5.48%; in [3] it was 4.99%; in [4] it was 1.5%; in the test with Trypanosoma cruzi it was 5.88%; in [5], 0%. For the same compound, the Percent Effect in test [6] was 18.1%; in the test listed under Homo sapiens, 16.3%; in [7], 4.3%; in [8] it was 12.5%; in test [9] it was -13.2%.
